The record followed here is PubChem BioAssay (Tox21).

Records with an inconclusive call do not appear. A number with no mark means an inactive call. The source made the active and inactive calls. Calls come from the whole dose curve; as a rule, active = well fitted activation curve with a large enough effect in the signal ratio in the repeat runs, with a control signal flat (not every such curve was filed as active); inconclusive = weak or mixed curves; inactive = flat fitted curve, though single readings scatter; the % refers to the signal ratio.
% is set by controls: 0 for no effect and ±100 for the full control effect.

This assay in a line: qHTS assay for small molecule activators of the heat shock response signaling pathway (AID 743210). Particulars: HeLa HSE-bla reporter, beta-lactamase ratio, 5 h; series mostly up to 62.6 µM. The method, boiled down: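 Beta-lactamase reporter read-out: FRET substrate fluorescence after 2.5 h at RT, following 5 h compound treatment at 37 C of HeLa cells carrying HSE-driven bla reporter; quantitative HTS format.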
(In general: In qHTS, concentration-response curves come from the screen itself.)
Take `C=CC(C)(O)CC/C=C(/C)CCC=C(C)C` (stereo not drawn): the result was inactive.

Regarding `CC/C=C/CCO`, the result was inactive. As to `COc1ccc(C(=O)c2ccc(C)cc2)c(O)c1`, the outcome was inactive. Same read-out and setting: for `O=C(O)c1cc(C(=O)O)c(C(=O)O)cc1C(=O)O` the value was “inactive”. Take `OCCc1ccncc1`: the result was inactive. Still for that read-out and setting: to `CC(C)(C(=O)O)c1ccc(C(O)CCCN2CCC(C(O)(c3ccccc3)c3ccccc3)CC2)cc1` (stereo not drawn) belongs “inactive”. As for `CC1=CC(=C(c2ccc(N)cc2)c2ccc(N)cc2)C=CC1=N`, the activation was -0.545% [at 5.95 µM]. On to `COc1cc(CNC(=O)CCCC/C=C/C(C)C)ccc1O`, for which the outcome was inactive. Still for that read-out and setting: to `C/C=C1\[C@H]2C=C(C)C[C@]1(N)c1ccc(=O)[nH]c1C2` belongs “inactive”. On the same count and under the same terms, to `O=C(OC1C[C@H]2CC[C@@H](C1)[N+]21CCCC1)C(O)(c1ccccc1)c1ccccc1` (stereo partly drawn) belongs “inactive”.

`CCOCCn1c(N2CCCN(C)CC2)nc2ccccc21`: the outcome was inactive.

In the case of `CC/C=C\CCO`, the outcome was inactive. The same measure, in the same setting: for `CC(=O)c1ccc(Cl)c(Cl)c1Cl` the value was “inactive”; for `C[C@H](CN1CCCC1)C(=O)c1ccc(C(F)(F)F)cc1`, “inactive”. On the same count and under the same terms, for `C=CCCC` the value was “inactive”; for `CC(=O)Nc1ccccc1O`, “inactive”; for `O=C(O)CNc1ccccc1`, “inactive”. As for `CC(C)CC(C)(C)C`, the outcome was inactive. As for `SCCOCCOCCS`, the result was inactive.

On to `S=c1[nH][nH]c(=S)s1`, for which the outcome was inactive. `CC(C)(C)c1ccc(CCC=O)cc1`: the result was inactive. Same read-out and setting: to `O=C(O)c1ccccc1-n1cc(C(=O)O)c(=O)c2cc(Nc3c(F)cc(F)cc3Cl)c(Cl)cc21` belongs “inactive”.

`O=C(O)COCC(=O)O`: the result was inactive. Still for that read-out and setting: for `NC(=O)c1ccccc1` the value was “inactive”. Consider `Cc1ccc(NC(=O)c2ccc(CN3CCN(C)CC3)cc2)cc1Nc1nccc(-c2cccnc2)n1`, for which the outcome was inactive. With `CCC(C)C1N=C(C)C(C)S1` (stereo not drawn), the result was inactive.

Take `CCN(CCCCOC(=O)c1ccc(OC)c(OC)c1)C(C)Cc1ccc(OC)cc1` (stereo not drawn): the outcome was inactive. The same measure, in the same setting: to `CCCN(C1CCN(C(=O)C2CCNCC2)CC1)[C@@H]1CCc2ccc(OC)cc2C1` belongs “inactive”.
